Values joined by “and” are separate entries in the source; they are usually repeats but may differ in a detail not shown here. Equal values may be shown once. Active and inactive are the calls of the source.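 The calls were made as follows: active = inhibition at or above 50% relative to wild type and mutant plate controls; inactive = inhibition below 50%.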
test: loss of swimming-algae plug formation – whole organism, Chlamydomonas reinhardtii, WT vs cilia-less mutant, absorbance, 96-well, primary screen (AID 463189); conditions: Chlamydomonas reinhardtii gravitaxis, OD600 absorbance, 2 days; at 10 µM; stronger effect = higher value;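 also: 0% = wild type cc124 cells in DMSO and 100% = ciliumless bld1 mutant cells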

Which inhibition does the source give for `NCCCCNCCCN` here?
Its inhibition is -15.4% (inactive).

With `CC(=O)N[C@@H](Cc1c[nH]c2ccccc12)C(=O)OCc1cc(C(F)(F)F)cc(C(F)(F)F)c1` as the molecule, how does the inhibition read?
The inhibition was -0.535% (inactive).

Which inhibition does the source give for `Cn1ccnc1` here?
The inhibition was 9.19% (inactive).

For `CCN(Cc1ccncc1)C(=O)C(CO)c1ccccc1` (stereo not given), which inhibition is on record?
The inhibition was 7.61% (inactive).

With `C=CC(N)CCC(=O)O` (stereo not given) as the molecule, how does the inhibition read?
The inhibition was -6.67% (inactive).

With `N#C/C(=C\c1c[nH]c2ccccc12)C(=O)c1ccc(O)c(O)c1` as the molecule, how does the inhibition read?
Its inhibition is 4.95% (inactive).

With `CC(C)NCC(O)c1ccc(O)c(O)c1` (stereo not given) as the molecule, how does the inhibition read?
Its inhibition is -5.24% (inactive) and 12.5% (inactive).

Which inhibition does the source give for `C/C(=C\c1ccc(C(=O)O)cc1)c1ccc2c(c1)C(C)(C)CCC2(C)C` here?
Its inhibition is 9.5% (inactive).

For `CC[C@H](C)C(=O)O[C@H]1CCC=C2C=C[C@H](C)[C@H](CC[C@@H]3C[C@@H](O)CC(=O)O3)[C@H]21`, which inhibition is on record?
The inhibition was 9.46% (inactive).

Which inhibition does the source give for `NC(N)=[N+]1CCc2ccccc2C1` here?
Its inhibition is -2.7% (inactive).

Which inhibition does the source give for `O=S(=O)(c1cccc2c(I)cccc12)N1CCCNCC1` here?
Its inhibition is -1.51% (inactive).

Which inhibition does the source give for `N[C@@H](Cc1ccc(O)c(O)c1)C(=O)O` here?
Its inhibition is 2.49% (inactive).

For `C=CCN1CCc2c(cc(O)c(O)c2Br)[C@@H](c2ccccc2)C1`, which inhibition is on record?
Its inhibition is 0.67% (inactive).

For `CCNC(=O)C1OC(n2cnc3c(NCc4ccccc4)ncnc32)C(O)C1O` (stereo not given), which inhibition is on record?
The inhibition was -0.03% (inactive).

Which inhibition does the source give for `NC(N)=NC(N)=Nc1ccccc1` here?
The inhibition was 4.74% (inactive).

Which inhibition does the source give for `NC(=O)c1cc[n+](CC2=C(C(=O)O)N3C(=O)[C@@H](NC(=O)[C@@H](c4ccccc4)S(=O)(=O)[O-])[C@H]3SC2)cc1` here?
The inhibition was -6.94% (inactive).

Which inhibition does the source give for `Cc1cc(NC(=O)Nc2ccc3c(ccn3C)c2)sn1` here?
The inhibition was 5.1% (inactive).

Which inhibition does the source give for `O=C(Nc1ccccc1)c1cc([N+](=O)[O-])ccc1Cl` here?
Its inhibition is 2.4% (inactive).

Which inhibition does the source give for `O=C1N(c2ccccc2)c2ccccc2C1(Cc1ccncc1)Cc1ccncc1` here?
Its inhibition is -3.34% (inactive).

With `CCN(c1nc(N)c(C(=O)N=C(N)N)nc1Cl)C(C)C` as the molecule, how does the inhibition read?
Its inhibition is 7.11% (inactive).

For `CC(C)(C)NCC(O)c1ccc(O)c(CO)c1` (stereo not given), which inhibition is on record?
Its inhibition is 2.6% (inactive) and 2.52% (inactive).

With `O=C(O)c1cc(=O)c2c(Cl)cc(Cl)cc2[nH]1` as the molecule, how does the inhibition read?
Its inhibition is 2.38% (inactive).

For `O=c1oc(Cl)c(Cl)c2ccccc12`, which inhibition is on record?
Its inhibition is 3.88% (inactive).

Which inhibition does the source give for `NCCc1ccc(O)c(O)c1` here?
Its inhibition is -0.97% (inactive).

For `CCCc1c(-c2ccc(O)cc2)nn(-c2ccc(O)cc2)c1-c1ccc(O)cc1`, which inhibition is on record?
The inhibition was 6.07% (inactive).

For `NC12CC3CC(CC(C3)C1)C2`, which inhibition is on record?
The inhibition was -2.58% (inactive).

For `OC[C@H]1O[C@@H](n2cnc3c(NC4CCCC4)ncnc32)C(O)[C@H]1O` (stereo not given in full), which inhibition is on record?
Its inhibition is 2.66% (inactive).

For `O=c1[nH]c(=O)n([C@H]2C[C@H](O)[C@@H](CO)O2)cc1/C=C/Br`, which inhibition is on record?
The inhibition was 6.74% (inactive).

For `CC(C)C[C@H](NC(=O)C1OC1C(=O)O)C(=O)NCCCCN=C(N)N` (stereo not given in full), which inhibition is on record?
Its inhibition is -4.58% (inactive).

For `O=C1CCC(N2C(=O)c3ccccc3C2=O)C(=O)N1` (stereo not given), which inhibition is on record?
The inhibition was 10.8% (inactive).

Which inhibition does the source give for `CN=C(N)NCCC[C@H](N)C(=O)O` here?
Its inhibition is 3.39% (inactive).

For `NC(=S)c1ccc[n+]([C@@H]2O[C@@H](COP(=O)([O-])OP(=O)(O)OC[C@H]3O[C@@H](n4cnc5c(N)ncnc54)C(OP(=O)(O)O)[C@H]3O)C(O)C2O)c1` (stereo not given in full), which inhibition is on record?
Its inhibition is 6.21% (inactive).

For `CSc1ccc(C(=O)c2[nH]c(=O)[nH]c2C)cc1`, which inhibition is on record?
Its inhibition is -1.05% (inactive).

With `CN1CCN(C2Cc3ccccc3Sc3ccc(Cl)cc32)CC1` (stereo not given) as the molecule, how does the inhibition read?
The inhibition was 30.5% (inactive).

With `O=C(CCc1ccc(O)cc1)c1c(O)cc(O)cc1O` as the molecule, how does the inhibition read?
The inhibition was -0.519% (inactive).

With `C=CC[C@H](N)C(=O)O` as the molecule, how does the inhibition read?
The inhibition was 4.13% (inactive).

With `CN(CCOc1ccc(C[C@H](Nc2ccccc2C(=O)c2ccccc2)C(=O)O)cc1)c1ccccn1` as the molecule, how does the inhibition read?
Its inhibition is 1.04% (inactive).

For `Cn1c(=O)c2c(ncn2C)n(C)c1=O`, which inhibition is on record?
The inhibition was 1.74% (inactive).

Which inhibition does the source give for `O=C(O)/C(=C/c1c(C(=O)O)[nH]c2cc(Cl)cc(Cl)c12)c1ccccc1` here?
The inhibition was -3.38% (inactive).

For `O=c1[nH]c2cc(Cl)ccc2c(O)c1-c1ccc(Oc2ccccc2)cc1`, which inhibition is on record?
Its inhibition is 5.4% (inactive).

From PubChem BioAssay
